A short description of test [1]: qHTS to identify inhibitors of the type 1 interferon - major histocompatibility complex class I in skeletal muscle: primary screen against the NCATS Pharmaceutical Collection (AID 1347407).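 Also: luminescence of HiBiT knocked into endogenous HLA-B as interferon-induced MHC class I level.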 Also: potency is read from the fitted curve at half-maximal effect. As to activity change, negative = inhibition: % is scaled to controls: 0 for no effect and ±100 for the full control effect. A digest of the protocol:
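A qHTS format is used: 8-point, 1:5 compound series with 46 uM top final concentration, applied alongside 4 ng/ml IFN-beta to HLA-B*08:01-HiBiT knock-in myoblasts. Luminescence is measured after 24 h treatment.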
(In qHTS, concentration-response curves come from the screen itself.)

Test [2] can be described thus: qHTS to identify inhibitors of the type 1 interferon - major histocompatibility complex class I in skeletal muscle: primary screen against the NCATS Mechanism Interrogation Plate v5.0 (MIPE) Libary (AID 1347411). Also: nearly all actives have a fitted effect of over 65% in size. Also: potency is read from the fitted curve at half-maximal effect.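 As to activity change, negative = inhibition: plate controls were vehicle for no effect and reference inhibitor for full effect.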 A digest of the protocol:
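Immortalized human C25cl48 myoblasts with HiBit knocked into endogenous HLA-B*08:01 were stimulated with 4.0 ng/ml IFN-beta and exposed to compounds (11-point 1:3 titration, top 46 uM final) for 24 hrs at 37 C; HiBiT lytic luminescence measured.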

Test [3] deals with Protein phosphatase 1D (Homo sapiens) (UniProt O15297). In words: RapidFire Mass Spectrometry qHTS Assay for Modulators of WT P53-Induced Phosphatase 1 (WIP1) (AID 1347424).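 Also: amount of dephosphorylated VEPPL-S-QETFS peptide product formed by WIP1; series mostly up to about 63 µM; plate controls were DMSO wells for no effect and GSK830371 inhibitor control at 10 µM for full effect.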 A digest of the protocol:
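WIP1 (10 nM final) was preincubated 1 h at room temperature with compounds in Tris-HCl pH 7.5, 30 mM MgCl2, TCEP, EGTA, BSA; 2 uM VEPPL-pS-QETFS phosphopeptide was added for 5 min, quenched with formic acid, and dephosphorylated product quantified by RapidFire MS.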

The target is the same in test [4]. In words: Rhodamine-PBP qHTS Assay for Modulators of WT P53-Induced Phosphatase 1 (WIP1) (AID 1347425). Also: % of control where 0% means no effect. A digest of the protocol: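 WIP1 (5 nM final) was preincubated with compound for 1 hour at room temperature. It then dephosphorylated 10 uM VEPPL-pS-QETFS peptide in Tris-HCl pH 7.5 with 30 mM MgCl2. Released Pi was detected by 10 uM Rh-PBP fluorescence (ex 525/em 598 nm) read at 1-min intervals for 11 min, as delta f1 - f0.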

Test [5] can be described thus: Primary qHTS for inhibitors of La Crosse Virus (LACV) - induced cell death in SH-SY5Y cells (AID 1508616).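 Also: top concentration of the series differs between compounds; 0% = infected DMSO wells and 100% = uninfected DMSO wells; higher means more rescue of cells from virus-induced death.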 A digest of the protocol: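 Luminescent ATP readout (ATPLite 1step, 5 min room temperature) measured rescue from LACV-induced death after 6 days of infection at 0.01 MOI; normalized to infected DMSO wells and uninfected DMSO wells.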
The target of test [6] is Calcium and integrin-binding protein 1 (Homo sapiens) (UniProt Q99828). Briefly: Primary qHTS for Identification of Calcium Integrin Binding Protein 1 (CIB1) Competitor (AID 1508620).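 Also: GST tagged CIB1 binding a fluorescein labelled alphaIIb integrin peptide tracer; top concentration of the series differs between compounds; % is scaled to controls: 0 for no effect and ±100 for the full control effect.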 A digest of the protocol: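 Fluorescence polarization competition: CIB1-GST (1 uM final) preincubated with compound 15 min at room temperature, then FITC-labeled alphaIIb peptide (100 nM final) added for another 15 min. Polarization read at Ex 480/Em 540.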
Calcium and integrin-binding protein 1 (Homo sapiens), sequence (Q99828 whole entry, looked up): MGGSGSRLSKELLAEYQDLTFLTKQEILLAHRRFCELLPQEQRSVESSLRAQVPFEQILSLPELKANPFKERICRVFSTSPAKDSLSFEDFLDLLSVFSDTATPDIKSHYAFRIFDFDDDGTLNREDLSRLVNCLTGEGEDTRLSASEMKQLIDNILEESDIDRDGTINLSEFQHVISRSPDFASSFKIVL

Test [7] in a line: Counterscreen qHTS for small molecule stabilizers of the endoplasmic reticulum resident proteome: GLuc-NoTag assay (AID 1508627).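 Also: SH-SY5Y cells given compound then 100 nM thapsigargin to empty ER calcium; series mostly up to about 76 µM; 0% = thapsigargin alone and -100% = DMSO vehicle control.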 A digest of the protocol: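 SH-SY5Y cells stably expressing constitutively secreted GLuc (no SERCaMP tag) were pre-incubated 5 h, treated with compound for 19 h, then 100 nM thapsigargin for 4 h at 37C; medium GLuc read by coelenterazine luminescence.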

Test [8] can be described thus: Confirmatory qHTS for small molecule stabilizers of the endoplasmic reticulum resident proteome: Secreted ER Calcium Modulated Protein (SERCaMP) assay (AID 1508628). Also: nearly all actives have a fitted effect of over 40% in size. Also: potency is read from the fitted curve at half-maximal effect. A digest of the protocol:
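We seeded SH-SY5Y-GLuc-SERCaMP cells, added compounds (three concentrations in the primary run, eleven up to 76.6 uM in confirmation), incubated 16 h, depleted ER calcium with thapsigargin, and read luciferase 4 h later.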

Test [9] concerns the target Calcium and integrin-binding protein 1 (Homo sapiens) (UniProt Q99828). In words: Confirmatory qHTS for Identification of Calcium Integrin Binding Protein 1 (CIB1) Competitor (AID 1508617). Also: % is scaled to controls: 0 for no effect and ±100 for the full control effect; nearly all actives have a fitted effect of over 65% in size. A digest of the protocol: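 FP competition: CIB1-GST (1 uM final) in 5 mM HEPES pH 7.4, 125 mM NaCl, 5 mM CaCl2, 0.01% Tween20 preincubated 15 min RT with compounds (up to 114 uM), then FITC-alphaIIb peptide (100 nM), 15 min RT; Ex 480/Em 540.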

Each structure is given as a SMILES string. Inconclusive results are not listed. A number with no mark means an inactive call. Active and inactive are the calls of the source. Calls follow the shape of the dose curve; as a rule, active = well fitted curve in the direction sought with a large enough effect; inconclusive = small, poorly fitted or top-dose-only effect, or another doubt; inactive = no such curve, though single readings can be large; an effect the other way counts as inactive or inconclusive.

Protein phosphatase 1D (Homo sapiens), sequence (O15297 whole entry, looked up): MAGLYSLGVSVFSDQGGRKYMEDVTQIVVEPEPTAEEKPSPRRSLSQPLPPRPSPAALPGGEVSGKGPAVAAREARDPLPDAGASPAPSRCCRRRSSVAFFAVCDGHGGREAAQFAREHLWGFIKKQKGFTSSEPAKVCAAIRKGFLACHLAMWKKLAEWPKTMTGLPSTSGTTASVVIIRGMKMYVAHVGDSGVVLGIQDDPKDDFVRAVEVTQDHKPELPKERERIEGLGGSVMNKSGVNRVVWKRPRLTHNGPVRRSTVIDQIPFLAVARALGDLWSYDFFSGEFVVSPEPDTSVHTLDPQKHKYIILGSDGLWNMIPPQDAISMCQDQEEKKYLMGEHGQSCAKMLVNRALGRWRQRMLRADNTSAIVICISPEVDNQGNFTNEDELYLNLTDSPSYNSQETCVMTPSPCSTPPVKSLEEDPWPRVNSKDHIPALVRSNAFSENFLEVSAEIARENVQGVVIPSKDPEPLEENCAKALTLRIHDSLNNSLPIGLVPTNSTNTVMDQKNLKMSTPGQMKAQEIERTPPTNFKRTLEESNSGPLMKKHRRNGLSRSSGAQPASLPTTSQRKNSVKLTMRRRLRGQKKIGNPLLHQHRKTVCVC

On to `CCOc1cc(N)c(Cl)cc1C(=O)NCC1CN(Cc2ccc(F)cc2)CCO1` (configuration not stated), for which the Potency result in test [1], in [2], in test [5] and in test [8] was “inactive” each time. Further, the compound was classed as inactive in test [3], in test [4], in test [6] and in test [7].

With `CC(N)C12CC3CC(CC(C3)C1)C2` (configuration not stated), the Potency result in [1], in test [2] and in [5] was “inactive” throughout. Moreover, the result in [3], in [4] and in test [6] was inactive.

Consider `CCN[C@H]1C[C@H](C)S(=O)(=O)c2sc(S(N)(=O)=O)cc21`, for which the Potency entry in test [1], in [2] and in test [5] was “inactive” in each case. Also, the compound was classed as inactive in [3], in test [4] and in [6].

Regarding `O=S(=O)(O)CCS`, the Potency entry in [1], in [2] and in test [5] was “inactive” in each case. The compound was classed as inactive in test [3], in test [4] and in [6].

In the case of `CC(=O)Oc1ccccc1C(=O)Nc1ncc([N+](=O)[O-])s1`, the Potency entry in test [1] and in [5] was “inactive” each time. The Potency in test [2] is 23.4 µM (active).

For `Oc1c(Cl)cc(Cl)c2cccnc12`, the Potency entry in [1] is “inactive”. Moreover, in test [2], the Potency is 23.4 µM (active). For the same compound, the call in [3], in test [4] and in test [7] was inactive.

In the case of `S=P(N1CC1)(N1CC1)N1CC1`, the Potency result in test [1], in test [2], in test [5] and in test [8] was “inactive” in each case. Besides, the compound was classed as inactive in test [3], in test [6] and in test [7].

As for `COc1ccccc1OCC(O)COC(N)=O` (configuration not stated), the Potency entry in test [1] and in test [5] was “inactive” in each case. Besides, the compound was called inactive in test [3], in test [4] and in test [6].

As to `CC[C@H](C)C(=O)O[C@H]1C[C@@H](C)C=C2C=C[C@H](C)[C@H](CC[C@@H]3C[C@@H](O)CC(=O)O3)[C@H]21`, the Potency entry in test [1], in test [2] and in [5] was “inactive” throughout. Further, the compound was classed as inactive in test [3], in [4] and in test [6].

Turning to `C[C@@H]1C[C@H]2[C@@H]3CCC4=CC(=O)C=C[C@]4(C)[C@@]3(Cl)[C@@H](O)C[C@]2(C)[C@@]1(OC(=O)c1ccco1)C(=O)CCl`, the Potency result in test [1] and in test [5] was “inactive” in each case. Moreover, the call in [3], in test [4] and in test [6] was inactive.

Regarding `CN(C)c1ccc(C(=C2C=CC(=[N+](C)C)C=C2)c2ccc(N(C)C)cc2)cc1`, the Potency is 9.38 µM (active) in [1] and 3.7 µM (active) in [2]. Also, the outcome in test [3], in test [4] and in test [6] was inactive.

With `N[C@@H](C(=O)N[C@@H]1C(=O)N2C(C(=O)O)=C(Cl)CS[C@H]12)c1ccccc1`, the activity change, negative = inhibition was 3% [at 9.18 µM] in [1], -1.8% [at 12.6 µM] in test [3] and 10.7% [at 11.5 µM] in [4]. For the same compound, the activity change in test [5] is -11.4% [at 0.858 µM]. Besides, the outcome in test [6] was inactive.

Turning to `CC1(C)[C@H](C(=O)O)N2C(=O)C[C@H]2S1(=O)=O`, the Potency entry in test [1] and in test [5] was “inactive” throughout. In addition, the compound was called inactive in [3], in test [4] and in [6].

In the case of `CN(C)CCc1c[nH]c2ccc(C[C@H]3COC(=O)N3)cc12`, the Potency entry in [1] and in [5] was “inactive” each time. The call in test [3], in [4] and in test [6] was inactive.

Take `O=C(N[C@H](CO)[C@H](O)c1ccc([N+](=O)[O-])cc1)C(Cl)Cl`: the Potency entry in test [1] and in [5] was “inactive” throughout. The outcome in test [3], in test [4] and in test [6] was inactive.

For `O=c1cc(O)c(Cl)c[nH]1`, the Potency entry in test [1], in [2] and in test [5] was “inactive” in each case. Further, the call in test [3], in [4] and in test [6] was inactive.

Turning to `COc1cc(NS(=O)(=O)c2ccc(N)cc2)nc(OC)n1`, the Potency result in test [1] and in test [5] was “inactive” in each case. Further, the outcome in test [3], in [4] and in [6] was inactive.

As for `C#CCN[C@@H]1CCc2ccccc21`, the Potency entry in [1], in test [2] and in test [5] was “inactive” throughout. Further, the compound was called inactive in test [3], in test [4] and in test [6].

For `CNS(=O)(=O)Cc1ccc2[nH]cc(CCN(C)C)c2c1`, the Potency entry in test [1] and in [5] was “inactive” in each case. Also, the result in test [3], in test [4] and in test [6] was inactive.

As to `Cc1ccnc2c1NC(=O)c1cccnc1N2C1CC1`, the Potency result in test [1] and in [5] was “inactive” in each case. The outcome in test [3], in test [4] and in test [6] was inactive.

In the case of `CC(C)C1CCC(C(=O)N[C@H](Cc2ccccc2)C(=O)O)CC1` (some centres not stated), the Potency entry in test [1], in test [2] and in [5] was “inactive” each time. Moreover, the call in test [3], in [4] and in [6] was inactive.

`O[C@@H](CNC[C@H](O)[C@H]1CCc2cc(F)ccc2O1)[C@@H]1CCc2cc(F)ccc2O1`: in test [1], the Potency is 26.4 µM (active). For the same compound, the result in [3], in test [4] and in test [6] was inactive. In test [5], the Potency entry was “inactive”.

For the compound `Cc1cc(NS(=O)(=O)c2ccc(N)cc2)no1`, the Potency result in test [1] and in test [5] was “inactive” throughout. Further, the compound was called inactive in [3] and in test [4].

`CCC(C)(C)c1ccc(CC(C)CN2C[C@@H](C)O[C@@H](C)C2)cc1` (some centres not stated): the Potency entry in test [1], in [2] and in [5] was “inactive” throughout. Also, the outcome in [3], in test [4] and in test [6] was inactive.

With `Cc1nnc(NS(=O)(=O)c2ccc(N)cc2)s1`, the Potency result in [1], in [2] and in test [5] was “inactive” throughout. For the same compound, the result in [3], in test [4] and in [6] was inactive.

For the compound `CN1CCCC(n2nc(Cc3ccc(Cl)cc3)c3ccccc3c2=O)CC1` (configuration not stated), the Potency result in [1] and in [5] was “inactive” each time. Further, the compound was called inactive in test [3], in [4], in test [6] and in test [7]. Besides, the Potency in test [8] is 20 µM (active).

Take `CNCC[C@H](Oc1cccc2ccccc12)c1cccs1`: the result in [3], in test [4], in test [6] and in test [7] was inactive. The Potency entry in [8] was “inactive”.

Consider `CO[C@@]12[C@H](COC(N)=O)C3=C(C(=O)C(C)=C(N)C3=O)N1C[C@@H]1N[C@@H]12`, for which the compound was classed as inactive in test [3], in test [4], in [9] and in test [6]. Besides, in test [5], the Potency result is “inactive”.

Regarding `Clc1ccccc1CN1CCc2sccc2C1`, the compound was called inactive in test [3] and in [4].

Regarding `CCn1cc(C(=O)O)c(=O)c2cc(F)c(N3CCN(C)CC3)cc21`, the result in test [3] and in [4] was inactive. For the same compound, the Potency result in [5] is “inactive”.

With `CC(C)(C)C(=O)OCOP(=O)(COCCn1cnc2c(N)ncnc21)OCOC(=O)C(C)(C)C`, in [1], the Potency entry was “inactive”. In addition, the result in test [3], in test [4] and in [6] was inactive.

As to `CCN(C)C(=O)Oc1cccc([C@H](C)N(C)C)c1`, the Potency entry in test [1] and in [5] was “inactive” each time. Further, the call in [3], in [4] and in test [6] was inactive.

Turning to `CCc1c2c(nc3ccc(OC(=O)N4CCC(N5CCCCC5)CC4)cc13)-c1cc3c(c(=O)n1C2)COC(=O)[C@]3(O)CC`, the call in test [3] and in test [4] was inactive.

For the compound `CN1CCN(c2c(F)cc3c(=O)c(C(=O)O)cn(CCF)c3c2F)CC1`, the call in test [3] and in test [4] was inactive. The Potency result in [5] is “inactive”.

(Values after PubChem BioAssay (NCATS).)
